# GSTO1 inh: blocks human GSTO1 in RBBP9 counter-screen; actives 1.1% (n = 300,000); recombinant GSTO1, activity-based probe fluorescence polarization; inhibition, % at 5.96 µM; AID 1974;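 active = inhibition above the campaign mean inhibition plus 3 SD, cut at about 35% in these data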;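 also: 0% = GSTO1-1 with DMSO and 100% = wells lacking GSTO1-1 enzyme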
# Target sequence (P78417 whole entry, looked up): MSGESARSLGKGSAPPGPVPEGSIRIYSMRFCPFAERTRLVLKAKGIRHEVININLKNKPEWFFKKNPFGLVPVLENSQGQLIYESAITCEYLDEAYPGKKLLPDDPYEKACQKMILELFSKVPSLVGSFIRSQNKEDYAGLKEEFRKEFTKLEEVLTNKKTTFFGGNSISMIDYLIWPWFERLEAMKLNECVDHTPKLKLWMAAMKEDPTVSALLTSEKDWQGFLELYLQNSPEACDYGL
# PAD4 inh: inhibitors of human PAD4; Q9UM07; recombinant PAD4, RCA probe fluorescence polarization; inhibition, % at 6.36 µM; actives 0.41% (n = 330,000); AID 485272;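 active = percent inhibition above a cutoff equal to the mean of all tested compounds plus 3 SD, cut at about 15% in these data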;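 also: 0% = PAD4 with RCA probe and DMSO and 100% = probe without PAD4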
# ZTA DNA inh: blocks Epstein-Barr virus ZTA, an EBNA-1 counter-screen; actives 0.15% (n = 320,000); inhibition, % at 11 µM; ZTA-DNA binding, fluorescence polarization; P03206; in the data active = inhibition above about 33%
# EBNA-1 inh: blocks EBNA-1 binding to DNA | EBNA-1 DNA binding, fluorescence polarization | inhibition, % at 14.8 µM | actives 0.34% (n = 300,000); in the data active = inhibition above about 28%
# LYPLA1 counter: blocks human lysophospholipase 1, a PME1 counter-screen. O75608. recombinant LYPLA1, FP-Rh probe fluorescence polarization. inhibition, % at 5.9 µM. actives 0.16% (n = 320,000). AID 2174;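 active = inhibition above the mean of all tested compounds plus 3 SD, set per campaign, cut at about 14% in these data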;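 also: inhibitors block serine hydrolase probe labeling of LYPLA1 so polarization falls; 0% = enzyme with DMSO and 100% = wells lacking LYPLA1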
# Target sequence (O75608 whole entry, looked up): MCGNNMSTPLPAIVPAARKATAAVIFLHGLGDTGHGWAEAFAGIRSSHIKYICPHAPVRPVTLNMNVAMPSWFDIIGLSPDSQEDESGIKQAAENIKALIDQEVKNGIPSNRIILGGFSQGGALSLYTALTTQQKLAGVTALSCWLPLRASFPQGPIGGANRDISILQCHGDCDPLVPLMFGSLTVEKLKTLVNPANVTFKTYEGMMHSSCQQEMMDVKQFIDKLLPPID
# LYPLA2 counter: blocks human lysophospholipase 2, a PME1 counter-screen; O95372; actives 0.38% (n = 320,000); inhibition, % at 5.9 µM; recombinant LYPLA2, FP-Rh probe fluorescence polarization; AID 2177;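 active = inhibition above the screen-wide mean plus 3 SD, limit set per campaign, cut at about 26% in these data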;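 also: 0% = LYPLA2 with DMSO and 100% = wells lacking LYPLA2 enzyme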
# EBNA-1 confirm: EBNA-1 (EBV) inhibition, confirmation; inhibition, % at 14.8 µM; shares compounds with EBNA-1 inh; actives 35% (n = 830); Recombinant EBNA-1 DBD, Cy5-DNA fluorescence polarization;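 active = mean inhibition across replicates above a set limit taken from the earlier primary screen, cut at about 28% in these data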;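 also: plate controls were EBNA-1 protein with DMSO for no effect and wells lacking EBNA-1 for full effect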
# ZTA DNA inh trip: blocks Epstein-Barr virus ZTA in triplicate, EBNA-1 counter-screen. Zta-ZRE DNA binding, Cy5 fluorescence polarization. shares compounds with EBNA-1 inh. AID 2328. inhibition, % at 11.1 µM. 830 tested, under 10 active;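 active = mean inhibition over triplicates above a set limit taken from the primary EBNA-1 screen, cut at about 37% in these data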;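 also: purified full length Zta protein with Cy5 labeled ZRE DNA probe; 0% = Zta with DMSO and 100% = wells lacking Zta protein; inhibitors lower polarization by freeing the labeled DNA probe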
# Starred values were filed as active, the others as inactive; . = no result given; + = active, no number. Sampled rows, rich in hits. Any-hit rate of the full collection: about 1.7%.
SMILES,GSTO1 inh,PAD4 inh,ZTA DNA inh,EBNA-1 inh,LYPLA1 counter,LYPLA2 counter,EBNA-1 confirm,ZTA DNA inh trip
COc1ccc(Br)cc1/C=N/Nc1cccc(C(=O)O)c1,6,3,0,5,4,5,.,.
O=C(CCn1c(=O)oc2ccccc21)Nc1cccc(Cl)c1,-2,-3,26,36*,2,2,2,-2
O=C(COc1ccc2ccccc2c1)NNC(=O)Cc1ccccc1,-2,7,6,28*,-4,-12,35*,11
O=C(OC1CCN(c2ccc([N+](=O)[O-])cc2)CC1)c1ccccc1,1,-4,11,13,2,13,.,.
Cc1cc(-c2ccccc2)nc(N/N=C/c2ccccc2F)n1,2,-3,-11,0,-8,-3,.,.
CCOC(=O)Cc1cc(=O)[nH]c(/N=C(\N)Nc2ccc(C)cc2C)n1,-2,2,5,47*,4,5,-2,0
Cc1ccccc1Nc1nc(N)nc(CSc2nc3ccccc3c(=O)n2CCCO)n1,16,2,9,42*,-1,0,-2,6
COc1ccc(-n2c(SCC(=O)NCC3CCCO3)nc3c([nH]c4ccccc43)c2=O)cc1 (stereo not drawn),3,-2,8,110*,1,2,123*,-12
CCc1nnc(NC(=O)CSc2ccc(-c3nc4ccccc4[nH]3)cn2)s1,1,-10,14,58*,-12,-24,53*,0
O=C(Cn1nc(-c2ccc3c(c2)OCCO3)ccc1=O)Nc1ccc(N2CCOCC2)cc1,-2,0,8,0,3,-4,.,.
CCCC(=O)N(Cc1cc(=O)[nH]c2ccccc12)c1ccc(OC)cc1,-5,11,-2,8,0,-1,.,.
S=c1[nH]nc(COc2ccc(Cl)cc2)n1Cc1ccco1,13,-3,-17,-6,-3,0,.,.
CCCCC(=O)N/N=C/c1ccc(-c2ccc([N+](=O)[O-])cc2)o1,-5,2,-14,5,4,3,.,.
CCOc1ccc(NC(=O)CN(C)C(=O)/C=C/c2ccc(S(=O)(=O)N3CCCCCC3)cc2)cc1OCC,0,-5,-1,33*,2,-9,14,4
CS(=O)(=O)NCCOc1ccc(S(=O)(=O)NCCOc2ccccc2)cc1,7,-2,19,2,3,7,.,.
O=C(CCc1ccccc1)N=C1SC2CS(=O)(=O)CC2N1Cc1ccc(F)cc1 (stereo not drawn),4,-5,-25,-5,3,7,.,.
CCOC(=O)C(Cc1ccccc1)C(=O)Nc1nccs1 (stereo not drawn),2,-2,-21,0,4,5,.,.
Nc1c(C(=O)NCc2ccc3c(c2)OCO3)nnn1Cc1cccc(F)c1,-7,-2,-3,76*,-3,-4,29*,8
CCCCN(C)Cc1cc(=O)oc2ccc3ccccc3c12,-8,1,16,4,-3,-6,.,.
Cc1cc(=O)n2nc(N3CCC(C(=O)N4CCN(c5ccccc5)CC4)CC3)sc2n1,6,-1,4,0,1,20,.,.
CCOc1ccc(C2C=C(c3ccc(C)cc3)Nc3nnnn32)cc1 (stereo not drawn),-4,-4,9,52*,-3,5,2,6
Cc1ccc(S(=O)(=O)CCSC(=N)N)cc1,6,6,-11,1,4,10,.,.
COc1cc(NC(=O)c2ccc(Br)cc2)c(OC)cc1NC(=O)c1ccccc1,1,2,-18,57*,-2,1,64*,5
O=C(O)c1ccc(CSc2ncn[nH]2)cc1,6,-1,0,14,1,0,.,.
CCOc1ccc(S(=O)(=O)N(CC)CC(=O)NCc2cccnc2)cc1C,0,-6,-5,8,2,4,.,.
SMILES,GSTO1 inh,PAD4 inh,ZTA DNA inh,EBNA-1 inh,LYPLA1 counter,LYPLA2 counter,EBNA-1 confirm,ZTA DNA inh trip
O=C(COC(=O)c1ccc(CNS(=O)(=O)c2ccc(F)c(Cl)c2)cc1)NCC1CCCCC1,-6,-5,-11,31*,-4,-1,0,-1
CC(C)n1c(O)c(N=NC(=O)CNC(=O)Cc2ccc(Cl)cc2)c2ccccc21,4,3,11,-3,2,5,.,.
COc1cc(NC(=O)c2ccccc2)c(OC)cc1NC(=O)Cc1ccc(Br)cc1,-6,-3,8,36*,-4,-3,50*,1
O=C(Oc1ccc(/C=N/NC(=O)c2ccccn2)cc1)c1cccc(F)c1,6,-4,-7,-4,-5,-8,.,.
CCOC(=O)CC(NC(=O)C1c2ccccc2Oc2ccccc21)c1ccccc1Cl (stereo not drawn),0,0,-6,102*,-1,6,4,-21
Cc1ccc(S(=O)(=O)N2CCOCC2)cc1NC(=O)CSc1nc2ccccc2c(=O)n1Cc1ccccc1,-1,1,-2,33*,-5,-10,13,18
Nc1nnnn1/N=C/c1ccccc1OCc1ccccc1,-2,-2,9,29*,-4,1,14,-8
Cc1[nH]c2ccc(C(=O)OCC(=O)Nc3cccc(S(N)(=O)=O)c3)cc2c1C,.,4,5,.,-3,-5,.,.
O=C(Nc1ccc(-c2nc3ccccc3o2)cc1)c1ccc(N2C(=O)C3C4C=CC(C4)C3C2=O)cc1 (stereo not drawn),-4,0,28,103*,-20,-35,112*,17
O=C(CNC(=O)c1ccc(N2C(=O)c3ccccc3C2=O)cc1)OCC(=O)c1ccc(Cl)cc1,-3,-4,6,36*,-1,1,15,9
O=[N+]([O-])c1ccc(Sc2ccccn2)nc1,7,-4,-7,-5,3,3,.,.
CCc1c(C)sc2nc(SCC(=O)Nc3cc(C)on3)n(CCOC)c(=O)c12,1,-5,9,34*,-3,-1,12,-13
CC(C)c1cc(C(=O)NNC(=S)NC2CCCCC2)cs1,2,4,4,-8,2,16,.,.
CC(=O)N1CCCC(N2CCN(c3cccc(C(F)(F)F)c3)CC2)C1 (stereo not drawn),0,2,4,-10,1,4,.,.
Cc1csc(NC(=O)C2CCN(C(=O)c3ccccc3C)CC2)n1,0,0,3,1,0,-2,.,.
COC(=O)c1ccc(NS(=O)(=O)c2ccc(OC)cc2)cc1,4,2,-5,-6,0,-3,.,.
COc1ccc(NC(=O)COC(=O)c2ccc(OCc3ccccc3Cl)c(OC)c2)c(OC)c1,4,3,-4,32*,5,-3,-8,-9

# Screens (PubChem BioAssay)
